Laboratory results published in PubChem BioAssay.
Values joined by “and” are separate entries in the source; they are usually repeats but may differ in a detail not shown here. Equal values may be shown once. Some compounds were tested as several samples or in several runs, with calls that do not always agree. Active and inactive are the calls of the source.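 The calls were made as follows, unless noted: active = inhibition at or above 50% relative to wild type and mutant plate controls; inactive = inhibition below 50%.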 Residues, ends and D or L forms follow the SMILES beside them.

What was measured:
[1] = inhibitors of TNFa-induced NFkB p65 translocation, primary screen, imaging, HUVEC, MLSMR starter and 10KST1 sets (AID 438;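 active = inhibition above 20% together with a positive visual image hit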;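 also: compound added about 3h40 before a 20 min TNFalpha stimulation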;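 as to inhibition: signal is the nuclear over cytoplasmic p65 intensity ratio per well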); details: HUVEC TNFa-induced p65 nuclear translocation; cell count: measured here: nuclei count (cytotoxicity indicator), at 2.08 µM unless noted; inhibition: at 2 µM, stronger effect = higher value unless noted
[2] = reduction of polyQ htt aggregates in cells – imaging, exon1htt(103Q)mCFP cells, high-content imaging, primary screen (AID 483;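 active = visual image review flags a hit and inhibition of aggregation exceeds 20%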;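 also: compound exposure lasted 3 days before fixation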;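 as to nuclei count: percent of the per-plate median nuclei count of sample wells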); details: exon1htt(103Q)mCFP cell line, aggregate imaging, at 2 µM; inhibition of aggregation: stronger effect = higher value; nuclei count: measured here: cell count, toxicity
[3] = endothelial E-selectin expression blockers – imaging, HUVEC, immunofluorescence, MLSMR starter and 10KST1 sets, primary screen (AID 487;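 active = visually confirmed hit in the image check and inhibition above 20%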;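 as to inhibition: signal is fraction of cell area covered by stained E-selectin grains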;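 as to nuclei count: 100% = median nuclei count of all wells on the same plate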); details: HUVEC TNFalpha-induced E-selectin immunofluorescence imaging, at 2 µM; inhibition: stronger effect = higher value; nuclei count: measured here: cell number, toxicity
[4] = Primary imaging screen for DUSP6 inhibitors that restore phospho-Erk in transfected HeLa cells, chemical complementation (AID 609;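 active = compounds giving at least 50% inhibition in the cell-based MKP-3 phosphatase rescue imaging test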;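 as to inhibition: phospho-Erk level distribution per well compared with pooled transfected vehicle control wells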); details: HeLa MKP-3 transfected, phospho-Erk imaging KS statistic, at 10 µM
[5] = target: Dual specificity protein phosphatase 6 (Homo sapiens) (UniProt Q16828); test: as above; details: HeLa MKP-3 transfected, phospho-Erk imaging KS statistic, at 10 µM, stronger effect = higher value
[6] = target: Voltage-gated potassium channel subunit beta-2 (Rattus norvegicus) (UniProt P62483); test: inhibitors of rat Kvbeta2 reductase activity – biochemical, NADPH fluorescence, primary screen (AID 622;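 active = fluorescence slope higher than the sample average by over 3 SD, cut at about -0.22 in these data, passing the limit was not always enough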;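 also: slope of raw intensity against log time taken from 70 to 1610 s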); details: recombinant KvBeta, 4-cyanobenzaldehyde reduction, at 10 µM, stronger effect = higher value
[7] = target: Voltage-gated potassium channel subunit beta-2 (Rattus norvegicus) (UniProt P62483); test: enhancers of rat Kvbeta2 NADPH turnover – biochemical, NADPH fluorescence, primary screen (AID 623;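 active = NADPH fluorescence slope more negative than the mean of all samples by about 3 SD, 99.7% confidence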;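 also: fluorescence intensity change per second fitted from 20 to 320 s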); details: Recombinant KvBeta, NADPH fluorescence decrease slope, 10 min; at 10 µM; stronger effect = lower value
[8] = target: Alpha-2C adrenergic receptor (Homo sapiens) (UniProt P18825); test: compounds altering alpha2C-coupled GIRK flux – cell-based, HEK293 alpha2C/GIRK1/2, thallium flux, primary screen (AID 624;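 active = fluorescence slope after compound addition differing from the mean of all screened samples at 99.7% confidence, in either direction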;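 also: slope of fluorescence ratio to pre-addition baseline per second over 15 to 24 s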); details: thallium flux BTC fluorescence, at 10 µM, actives lie on both sides
[9] = inhibitors of larval lipid processing in zebrafish, primary screen, whole organism, PED6 fluorescence, gall bladder and intestine (AID 686;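 active = a full or partial loss of lipid-probe fluorescence in the fish gall bladder, intestine or both, judged by eye; inactive = no fluorescence loss, or compound toxic to the fish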;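 also: larvae 5 to 7 days old with five fish per well; signal comes from phospholipase A2 cleavage of quenched PED6 carried via bile; overnight exposure to compound and PED6 before scoring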); details: Zebrafish larvae PED6 lipid processing, fluorescence scoring
[10] = loss of swimming-algae plug formation – whole organism, Chlamydomonas reinhardtii, WT vs cilia-less mutant, absorbance, 96-well, primary screen (AID 463189); details: Chlamydomonas reinhardtii gravitaxis, OD600 absorbance, 2 days; at 10 µM; stronger effect = higher value;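 also: 0% = wild type cc124 cells in DMSO and 100% = ciliumless bld1 mutant cells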
[11] = blockers of RIG-like receptor reporter activation – cell-based, Sendai virus stimulus, luciferase, 10K MLSCN set, TLR/RLR signaling modifier project, primary screen (AID 602276;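 active = inhibition at or above 50% at 10 µM; inactive = inhibition below 50%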;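 also: firefly luciferase from ISG56 promoter only with Renilla not read in this screen; 0% = Sendai virus plus DMSO and 100% = medium plus DMSO without virus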); details: HEK293 RL24 IRF3 luciferase reporter, at 10 µM, stronger effect = higher value
[12] = TLR3 IRF3 reporter activation blockers – cell-based, poly I:C stimulus, luciferase, 10K MLSCN set, primary screen (AID 602277;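 active = inhibition of the reporter signal at or above 50%; inactive = inhibition below 50%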); details: HEK293-TLR3 RL24 IRF3 luciferase reporter, at 10 µM, stronger effect = higher value
[13] = target: Muscarinic acetylcholine receptor M4 (Homo sapiens) (UniProt P08173); test: M4-linked GIRK flux change, two-sided – cell-based, HEK293 M4/GIRK, thallium flux, BTC-AM, M4 allosteric agonist project, primary screen (AID 625;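 active = fluorescence slope after compound addition differing from the mean of all tested samples at 99.7% confidence, mostly higher but some lower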;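 also: thallium influx through GIRK channels coupled to M4 in HEK293 cells with BTC-AM dye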); details: at 10 µM, actives lie on both sides
[14] = measured here: cell density z-score
[15] = measured here: nuclear c-Myc green intensity z-score
[16] = measured here: nuclear pErk red intensity z-score, stronger effect = higher value

Sequence of Voltage-gated potassium channel subunit beta-2 (Rattus norvegicus) (P62483 whole entry, looked up): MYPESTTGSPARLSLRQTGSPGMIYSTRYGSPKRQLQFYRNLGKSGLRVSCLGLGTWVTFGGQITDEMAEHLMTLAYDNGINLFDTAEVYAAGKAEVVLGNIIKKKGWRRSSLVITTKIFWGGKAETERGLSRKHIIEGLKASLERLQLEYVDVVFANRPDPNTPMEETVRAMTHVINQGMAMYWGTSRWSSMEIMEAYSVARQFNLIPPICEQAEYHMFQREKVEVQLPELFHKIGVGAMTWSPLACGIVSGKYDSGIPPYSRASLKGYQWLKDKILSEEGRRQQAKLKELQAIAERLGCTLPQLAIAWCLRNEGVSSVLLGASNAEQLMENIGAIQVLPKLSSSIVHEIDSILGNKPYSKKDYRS
Sequence of Dual specificity protein phosphatase 6 (Homo sapiens) (Q16828 whole entry, looked up): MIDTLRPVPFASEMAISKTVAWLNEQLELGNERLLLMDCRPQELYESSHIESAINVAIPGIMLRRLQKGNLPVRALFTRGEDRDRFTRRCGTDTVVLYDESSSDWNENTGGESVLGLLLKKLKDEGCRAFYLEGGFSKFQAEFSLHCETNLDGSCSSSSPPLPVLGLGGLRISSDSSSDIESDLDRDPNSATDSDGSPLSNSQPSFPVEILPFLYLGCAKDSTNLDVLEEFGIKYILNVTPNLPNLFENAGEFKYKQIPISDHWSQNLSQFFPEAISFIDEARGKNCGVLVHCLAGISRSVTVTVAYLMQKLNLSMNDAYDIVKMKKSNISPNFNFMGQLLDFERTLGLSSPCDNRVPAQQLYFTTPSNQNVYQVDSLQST
Sequence of Alpha-2C adrenergic receptor (Homo sapiens) (P18825 whole entry, looked up): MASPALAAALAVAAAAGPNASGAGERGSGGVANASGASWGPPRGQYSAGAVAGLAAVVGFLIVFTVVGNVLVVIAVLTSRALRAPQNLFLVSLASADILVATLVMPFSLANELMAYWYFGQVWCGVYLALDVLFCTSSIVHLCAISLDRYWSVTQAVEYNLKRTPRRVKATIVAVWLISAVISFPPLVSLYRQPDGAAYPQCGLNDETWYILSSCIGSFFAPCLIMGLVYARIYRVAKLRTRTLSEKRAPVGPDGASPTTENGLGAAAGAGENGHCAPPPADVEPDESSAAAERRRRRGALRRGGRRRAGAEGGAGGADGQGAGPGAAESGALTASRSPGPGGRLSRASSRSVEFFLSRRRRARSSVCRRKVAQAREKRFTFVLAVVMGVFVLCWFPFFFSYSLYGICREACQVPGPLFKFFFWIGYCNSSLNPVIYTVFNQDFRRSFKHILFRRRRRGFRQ
Sequence of Muscarinic acetylcholine receptor M4 (Homo sapiens) (P08173 whole entry, looked up): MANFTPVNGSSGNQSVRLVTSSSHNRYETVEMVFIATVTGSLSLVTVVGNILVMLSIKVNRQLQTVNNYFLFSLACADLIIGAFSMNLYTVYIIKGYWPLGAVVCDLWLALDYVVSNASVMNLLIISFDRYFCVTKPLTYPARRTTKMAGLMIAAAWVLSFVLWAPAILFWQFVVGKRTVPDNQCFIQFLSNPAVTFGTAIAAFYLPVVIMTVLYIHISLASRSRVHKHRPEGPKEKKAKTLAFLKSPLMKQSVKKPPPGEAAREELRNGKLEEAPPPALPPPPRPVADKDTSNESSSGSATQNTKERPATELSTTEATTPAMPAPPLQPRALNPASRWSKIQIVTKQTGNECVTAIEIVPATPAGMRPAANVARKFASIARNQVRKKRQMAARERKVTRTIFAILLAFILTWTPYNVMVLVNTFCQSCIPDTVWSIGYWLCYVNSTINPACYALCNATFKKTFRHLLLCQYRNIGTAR

Structure (SMILES): CCCC(=O)OCC[N+](C)(C)C
- cell count [1]: 626
- inhibition [1]: -8.2% (inactive)
- inhibition of aggregation [2]: -16.7% (inactive)
- nuclei count [2]: 111%
- inhibition [3]: -31.1% (inactive)
- nuclei count [3]: 135%
- z-score [4, 14]: 0.404
- z-score [4, 15]: -0.787
- z-score [4, 16]: 0.37
- inhibition [5]: 13.3% (inactive)
- fluorescence slope [6]: -0.481 (inactive)
- NADPH fluorescence slope [7]: 5e-06 (inactive)
- slope [8]: 0.00561 (inactive)
- outcome [9]: inactive
- inhibition [10]: 18.3% (inactive)
- inhibition [11]: 21.4% (inactive)
- inhibition [12]: 35% (inactive)

Structure (SMILES): CC(C)[C@@]1(NC(=O)[C@@H]2C[C@@H]3c4cccc5[nH]cc(c45)C[C@H]3N(C)C2)O[C@@]2(O)[C@@H]3CCCN3C(=O)[C@H](Cc3ccccc3)N2C1=O
- cell count [1]: 640
- inhibition [1]: 11.1% (inactive)
- inhibition of aggregation [2]: 20.4% (inactive)
- nuclei count [2]: 90.4%
- inhibition [3]: -79.8% (inactive)
- nuclei count [3]: 113%
- z-score [4, 14]: -0.842
- z-score [4, 15]: -0.876
- z-score [4, 16]: 1.64
- inhibition [5]: -0.828% (inactive)
- fluorescence slope [6]: -0.47 (inactive)
- NADPH fluorescence slope [7]: -3.7e-05 (inactive)
- slope [8]: 0.00471 (inactive)
- inhibition [10]: -5.54% (inactive) and 15.7% (inactive)
- inhibition [11]: 3.2% (inactive)
- inhibition [12]: 36.1% (inactive)

Structure (SMILES): Cc1c2ccncc2c(C)c2c1[nH]c1ccccc12
- cell count [1]: 493
- inhibition [1]: -11.8% (inactive)
- inhibition of aggregation [2]: -178% (inactive)
- nuclei count [2]: 27.6%
- inhibition [3]: -23% (inactive)
- nuclei count [3]: 100%
- z-score [4, 14]: -0.124
- z-score [4, 15]: 0.964
- z-score [4, 16]: -1.2
- inhibition [5]: 38.9% (inactive)
- fluorescence slope [6]: -0.464 (inactive)
- NADPH fluorescence slope [7]: -5.8e-09 (inactive)
- slope [8]: 0.0129 (active)
- inhibition [10]: 11% (inactive) and 108% (active)
- inhibition [11]: 12.8% (inactive)
- inhibition [12]: 91.8% (active)

Structure (SMILES): CN1CC[C@@]23CCCC[C@@H]2[C@@H]1Cc1ccc(O)cc13
- cell count [1]: 612
- inhibition [1]: -2% (inactive)
- inhibition of aggregation [2]: -9.3% (inactive)
- nuclei count [2]: 78.9%
- inhibition [3]: -41.4% (inactive)
- nuclei count [3]: 127%
- z-score [4, 14]: -1.02
- z-score [4, 15]: 0.228
- z-score [4, 16]: 2.32
- inhibition [5]: -3.03% (inactive)
- fluorescence slope [6]: -0.439 (inactive)
- NADPH fluorescence slope [7]: 2.4e-05 (inactive)
- slope [8]: 0.00406 (inactive)
- outcome [9]: inactive
- inhibition [10]: -11.1% (inactive)
- inhibition [11]: -1.46% (inactive)
- inhibition [12]: 37.2% (inactive)

Structure (SMILES): O=c1c2ccccc2[se]n1-c1ccccc1
- cell count [1]: 504
- inhibition [1]: -10.8% (inactive)
- inhibition of aggregation [2]: 7.2% (inactive)
- nuclei count [2]: 84.9%
- inhibition [3]: -42.3% (inactive)
- nuclei count [3]: 117%
- z-score [4, 14]: 1
- z-score [4, 15]: 0.0235
- z-score [4, 16]: -0.954
- inhibition [5]: 7.39% (inactive)
- fluorescence slope [6]: -0.437 (inactive)
- NADPH fluorescence slope [7]: -0.000217 (active)
- slope [8]: 0.00458 (inactive)
- outcome [9]: inactive
- inhibition [10]: 6.32% (inactive) and 27.8% (inactive)
- inhibition [11]: 0.283% (inactive)
- inhibition [12]: 12.7% (inactive)

Structure (SMILES): C[C@@]1(CO)[C@H](O)CC[C@@]2(C)[C@H]1CC[C@H]1C[C@@H]3C[C@@]12CC[C@]3(O)CO
- cell count [1]: 629
- inhibition [1]: -4.1% (inactive)
- inhibition of aggregation [2]: -9.1% (inactive)
- nuclei count [2]: 9.1%
- inhibition [3]: -34.7% (inactive)
- nuclei count [3]: 113%
- z-score [4, 14]: 0.71
- z-score [4, 15]: -0.0811
- z-score [4, 16]: -0.673
- inhibition [5]: 1.48% (inactive)
- fluorescence slope [6]: -0.469 (inactive)
- NADPH fluorescence slope [7]: -5.6e-05 (inactive)
- slope [8]: 0.00555 (inactive)
- outcome [9]: inactive
- inhibition [10]: -7.52% (inactive)
- inhibition [11]: -34.2% (inactive)
- inhibition [12]: 49.2% (inactive)

Structure (SMILES): CCC(COC(=O)c1cc(OC)c(OC)c(OC)c1)(c1ccccc1)N(C)C (stereo not drawn)
- cell count [1]: 445
- inhibition [1]: -6.3% (inactive)
- inhibition of aggregation [2]: 12.7% (inactive)
- nuclei count [2]: 92.2%
- inhibition [3]: -6.1% (inactive)
- nuclei count [3]: 92.2%
- z-score [4, 14]: -0.162
- z-score [4, 15]: 0.437
- z-score [4, 16]: -0.404
- inhibition [5]: 3.45% (inactive)
- fluorescence slope [6]: -0.498 (inactive)
- NADPH fluorescence slope [7]: -7.2e-05 (inactive)
- slope [8]: 0.00446 (inactive)
- outcome [9]: inactive
- inhibition [10]: -3.48% (inactive)
- inhibition [11]: 1.96% (inactive)
- inhibition [12]: 35% (inactive)

Structure (SMILES): CC1=C(C(=O)OC(C)C)[C@]2(C(=O)N(CC(N)=O)c3ccccc32)C(C#N)=C(N)O1
- cell count [1]: 568
- inhibition [1]: -7.6% (inactive)
- inhibition of aggregation [2]: -10.5% (inactive)
- nuclei count [2]: 87.4%
- inhibition [3]: -47.2% (inactive)
- nuclei count [3]: 126%
- z-score [4, 14]: 1.04
- z-score [4, 15]: -0.385
- z-score [4, 16]: -1.8
- inhibition [5]: -0.624% (inactive)
- fluorescence slope [6]: -0.435 (inactive)
- NADPH fluorescence slope [7]: -5.8e-05 (inactive)
- slope [8]: 0.00458 (inactive)
- fluorescence slope [13]: 0.00529 (inactive)
- outcome [9]: inactive
- inhibition [10]: 1.76% (inactive)
- inhibition [11]: 15.6% (inactive)
- inhibition [12]: 21.9% (inactive)

Structure (SMILES): CC(C)[C@@]1(NC(=O)[C@@H]2C=C3c4cccc5[nH]cc(c45)C[C@H]3N(C)C2)O[C@@]2(O)[C@@H]3CCCN3C(=O)[C@H](Cc3ccccc3)N2C1=O
- cell count [1]: 584
- inhibition [1]: -0.4% (inactive)
- inhibition of aggregation [2]: 7.1% (inactive)
- nuclei count [2]: 99.7%
- inhibition [3]: -22.9% (inactive)
- nuclei count [3]: 114%
- z-score [4, 14]: 0.234
- z-score [4, 15]: 0.806
- z-score [4, 16]: -0.53
- inhibition [5]: 10.2% (inactive)
- fluorescence slope [6]: -0.477 (inactive)
- NADPH fluorescence slope [7]: -1e-05 (inactive)
- slope [8]: 0.00405 (inactive)
- inhibition [10]: 1.14% (inactive) and 21.5% (inactive)
- inhibition [11]: 22% (inactive)
- inhibition [12]: 13.1% (inactive)

Structure (SMILES): CC(C)C[C@H](NC(=O)[C@@H]1CCCN1C(=O)[C@@H](N)Cc1ccc(O)cc1)C(=O)NCC(N)=O (H-YPLG-NH2)
- cell count [1]: 621
- inhibition [1]: -3.8% (inactive)
- inhibition of aggregation [2]: -9.8% (inactive)
- nuclei count [2]: 103%
- inhibition [3]: -65.3% (inactive)
- nuclei count [3]: 104%
- z-score [4, 14]: -0.734
- z-score [4, 15]: -0.49
- z-score [4, 16]: -1.27
- inhibition [5]: 1.48% (inactive)
- fluorescence slope [6]: -0.471 (inactive)
- NADPH fluorescence slope [7]: -6.7e-05 (inactive)
- slope [8]: 0.00565 (inactive)
- outcome [9]: inactive
- inhibition [10]: -9.78% (inactive)
- inhibition [11]: 2.09% (inactive)
- inhibition [12]: 31.8% (inactive)
